Measurements reported in PubChem BioAssay (NCATS).
Where “and” joins values, the source holds several entries; their conditions need not be identical. Identical values can stand only once. Records with an inconclusive call do not appear. Values without a mark were called inactive. Calls of active or inactive are those of the source. The call rests on the fitted dose curve; in most records, active means well fitted curve in the direction sought with a large enough effect; inconclusive means small, poorly fitted or top-dose-only effect, or another doubt; inactive means no such curve, though single readings can be large; an effect the other way counts as inactive or inconclusive.

Columns and labels:
[1] = Viability qHTS for spleen associated tyrosine kinase inhibitor (SYKi) drug resistant MV4-11 cells (AID 1963824); further: nearly all actives have a fitted effect of over 35% in size
Method in brief: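 SYK inhibitor-resistant MV4-11 AML cells, 500 per well, added to predispensed compounds and incubated 72 hr at 37 C, 5% CO2. Viability measured by CellTiter-Glo luminescence after 10 min at room temperature.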

[2] = Quantitative highthroughput screen to assess conditional lethalithy of P12 Ichikawa cells grown in Human Plasma-Like Medium with dialyzed fetal bovine serum (HPLM+ds) (AID 1963879); settings: Potency: viability; further: nearly all actives have a fitted effect of over 35% in size; on Viability: series mostly up to about 46 µM
Method in brief: (§1)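 Each medium arm—HPLM with 10% dialyzed FBS, or RPMI1640 with 5 mM glucose and 10% untreated or dialyzed FBS—was screened against an 11-point, 3-fold compound titration for 48 h at 37 °C, with CellTiter-Glo luminescence as endpoint.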

[3] = Quantitative highthroughput screen to assess conditional lethalithy of P12 Ichikawa cells grown in RPMI1640 with dialyzed fetal bovine serum (RPMI+ds) (AID 1963880); settings: Potency: P12-Ichikawa viability; further: nearly all actives have a fitted effect of over 35% in size;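 on Viability: 100% = DMSO wells and 0% = empty wells on each plate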
Method in brief: as §1

[4] = Quantitative highthroughput screen to assess conditional lethalithy of P12 Ichikawa cells grown in RPMI1640 with untreated serum (RPMI+s) (AID 1963881); settings: Potency: viability; further: nearly all actives have a fitted effect of over 35% in size;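 on Viability: series mostly up to about 46 µM; 100% = DMSO wells and 0% = empty wells without cells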
Method in brief: as §1

[5] = Quantitative highthroughput screen to assess conditional lethalithy of SEM cells grown in Human Plasma-Like Medium with dialyzed fetal bovine serum (HPLM+ds) (AID 1963882); further: nearly all actives have a fitted effect of over 35% in size; on Viability: series mostly up to about 46 µM
Method in brief: as §1

[6] = Quantitative highthroughput screen to assess conditional lethalithy of SEM cells grown in RPMI1640 with unreated serum (RPMI+s) (AID 1963883); further: nearly all actives have a fitted effect of over 35% in size;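 on Viability: 100% = DMSO wells and 0% = empty wells without cells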
Method in brief: as §1

[7] = Quantitative highthroughput screen to assess conditional lethalithy of SEM cells grown in RPMI1640 with dialyzed fetal bovine serum (RPMI+ds) (AID 1963884); further: nearly all actives have a fitted effect of over 35% in size;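 on Viability: series mostly up to about 46 µM; 100% = DMSO control wells and 0% = empty wells without cells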
Method in brief: as §1

[8] = Cellular viability qHTS for adrenocortical cancer (ACC) cell line SW-13 (AID 1963989); settings: SW-13 ACC cells viability, CellTiter-Glo, 48 h; activity (max response): stronger effect = lower value; further: nearly all actives have a fitted effect of over 65% in size;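 on activity (max response): cells grown in serum-free medium with ITS supplement; on the % scale 0 is the no-effect control and ±100 the full control effect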
Method in brief: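 SW-13 cells in ITS-supplemented serum-free DMEM were plated overnight, then exposed for 48 h at 37C to compound titrations (up to 46 uM final). Viability was read by CellTiter-Glo luminescence; four-parameter logistic fits gave IC50 and efficacy.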

[9] = Cellular viability qHTS for adrenocortical cancer (ACC) cell line NCI-H295R (AID 1963990); further: nearly all actives have a fitted effect of over 60% in size
Method in brief: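 Luminescent ATP read-out (CellTiter-Glo, 20 min RT) after 48 h drug exposure of NCI-H295R cells; a titration up to 46 uM final. Data normalized to doxorubicin (100% inhibition) and DMSO (0%); 4-parameter fit gives IC50, max response.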

[10] = Quantitative highthroughput screen to assess conditional lethalithy of NOMO1 cells grown in RPMI1640 with dialyzed fetal bovine serum (RPMI+ds) (AID 1963877); further: nearly all actives have a fitted effect of over 30% in size;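 on Viability: series mostly up to about 46 µM; 100% = DMSO control wells and 0% = empty wells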
Method in brief: as §1

[11] = Quantitative highthroughput screen to assess conditional lethalithy of NOMO1 cells grown in Human Plasma-Like Medium with dialyzed fetal bovine serum (HPLM+ds) (AID 1963878); further: nearly all actives have a fitted effect of over 35% in size;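 on Viability: 100% = DMSO wells and 0% = empty wells on each plate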
Method in brief: as §1
Potency means the concentration at half of the fitted maximal effect.

SMILES | Potency [1] | Potency [2] | Potency [3] | Potency [4] | Potency [5] | Potency [6] | Potency [7] | Potency [8] | Potency [9] | Potency [10] | Potency [11] | activity (max response) [8]
O=C1c2c(O)ccc(O)c2C(=O)c2c(NCCNCCO)ccc(NCCNCCO)c21 | 59.6 nM (active) and 20.9 nM (active) | 0.296 µM (active) | 0.332 µM (active) | 0.264 µM (active) | 0.332 µM (active) | 0.235 µM (active) | 0.332 µM (active) | 1.16 µM (active) and 2.51 µM (active) | 4.11 µM (active) and 3.98 µM (active) | – | – | –
COc1cc2c(NC3CCN(C(C)C)CC3)nc(C3CCCCC3)nc2cc1OCCCN1CCCC1 | 3.32 µM (active) | – | 20.9 µM (active) | 23.5 µM (active) | 16.6 µM (active) | 26.4 µM (active) | – | 17.8 µM (active) | 12.6 µM (active) | 20.9 µM (active) | 23.5 µM (active) | –
CN1C(=O)c2sccc2N(C)c2nc(Nc3ccc(S(N)(=O)=O)cc3)ncc21 | 0.468 µM (active) | 2.63 µM (active) | 2.34 µM (active) | 2.63 µM (active) | 2.63 µM (active) | 2.34 µM (active) | 2.34 µM (active) | 20 µM (active) | – | – | 9.33 µM (active) | –
COc1cc(NCc2ccc3nc(N)nc(N)c3c2C)cc(OC)c1OC | 42.2 nM (active) and 1.05 µM (active) | 2.35 µM (active) | 10.5 µM (active) | 18.7 µM (active) | – | – | – | 10.3 nM (active) and 1.12 µM (active) | 14.6 nM (active) and 2.82 µM (active) | 10.5 µM (active) | – | –
CCN(CC)CCCCNc1nc2cc(Cl)c(Cl)cc2nc1-c1ccc(-c2cccs2)s1 | 4.68 µM (active) | – | 26.4 µM (active) | – | – | – | – | – | 7.08 µM (active) | – | 20.9 µM (active) | –
O=C(CCc1ccc(O)cc1)c1c(O)cc(O)cc1O | inactive | inactive | inactive | inactive | inactive | – | – | – | inactive | inactive | – | -4.39%
Cn1c(=O)n(-c2ccc(C(C)(C)C#N)cc2)c2c3cc(-c4cnc5ccccc5c4)ccc3ncc21 | 164 nM (active) and 60.5 nM (active) | 1.05 µM (active) | 1.66 µM (active) | 2.09 µM (active) | 0.235 µM (active) | 0.166 µM (active) | 0.372 µM (active) | – | 0.0751 µM (active) | 0.296 µM (active) | – | –
COc1cc2nc(N3CCN(C(=O)c4ccco4)CC3)nc(N)c2cc1OC | 11.6 µM (active) | 16.6 µM (active) | – | – | 9.35 µM (active) | 10.5 µM (active) | 7.43 µM (active) | – | – | – | 13.2 µM (active) | -8.85%
Cc1cc(-c2ccc(CC(=O)Nc3ccc(-c4cccnc4)cc3)cc2)ccn1 | 11.8 µM (active) | 6.62 µM (active) | 10.5 µM (active) | 16.6 µM (active) | 6.62 µM (active) | 10.5 µM (active) | 8.33 µM (active) | – | inactive | – | – | -19.6%
O=c1cc(-c2ccccc2)oc2cc(O)cc(O)c12 | 16.6 µM (active) | 26.4 µM (active) | 23.5 µM (active) | 20.9 µM (active) | 16.6 µM (active) | 11.8 µM (active) | – | – | – | – | 23.5 µM (active) | –
Nc1nc(=O)n([C@H]2C[C@H](O)[C@@H](CO)O2)cc1F | 0.0295 µM (active) | – | 0.0833 µM (active) | 0.105 µM (active) | – | – | – | – | – | 0.0209 µM (active) | – | –
CCn1c(-c2nonc2N)nc2c(C#CC(C)(C)O)ncc(OC[C@H]3CCCNC3)c21 | 7.42 µM (active) | 0.0526 µM (active) | – | – | 18.7 µM (active) | 23.5 µM (active) | 14.8 µM (active) | 28.2 µM (active) | – | inactive | – | –
Nc1nc2c(c(=O)[nH]1)N(C=O)[C@H](CNc1ccc(C(=O)N[C@@H](CCC(=O)O)C(=O)O)cc1)CN2 | inactive | 2.96 µM (active) | 3.32 µM (active) | 2.64 µM (active) | inactive | inactive | inactive | – | inactive | – | – | 4.65%
c1cnc2cc3c(cc2n1)C1CNCC3C1 | inactive | inactive | inactive | inactive | inactive | inactive | inactive | – | inactive | – | inactive | 7.13% and 6.77%
CCNC(=O)c1noc(-c2cc(C(C)C)c(O)cc2O)c1-c1ccc(CN2CCOCC2)cc1 | 0.0073 µM (active) | – | – | – | – | 0.0418 µM (active) | – | 0.0708 µM (active) | – | 0.0833 µM (active) | – | –
Cc1cn(CCN2CCN(c3ccccc3-c3cc(C#N)cc(C(=O)NCCCN4CCCC4)c3)CC2)c2ccccc12 | 3.66 µM (active) and 3.32 µM (active) | 8.31 µM (active) | 7.41 µM (active) | 8.31 µM (active) | – | 13.2 µM (active) | – | 22.4 µM (active) | 5.62 µM (active) | 10.5 µM (active) | 8.31 µM (active) | –
CCCCC(C)(C)[C@H](O)C=C[C@H]1[C@H](O)CC(=O)[C@H]1CC=CCCCC(=O)O | 0.148 µM (active) | – | 23.5 µM (active) | 26.4 µM (active) | 20.9 µM (active) | – | – | – | inactive | – | 20.9 µM (active) | –
